Assay results as given in PubChem BioAssay AID1159580 (chemical genetic matrix, 2015).
“And” between values parts separate entries of the source, which are not always exact repeats. Equal values may be shown once. Hit rate of the full screen: of about 5,500 compounds, about 2,000 (36%) were called active. Inconclusive results (about 18%) are left out. Cut-off read from the data, not from the text of the source: active = normalized growth mostly below about 0.91 (no sharp cut-off); inconclusive = no clear call, values can overlap the other calls; inactive = mostly above about 0.92. The list shows a part of the results.

Assay: chemical genetic growth profiling, strain panel (AID 1159580);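 note: tested at 20 µM; growth read once vehicle control cultures reached saturation at 30 °C; 1 = growth at the plate median or of vehicle wells; lower values mean less growth of the strain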
Conditions: growth OD

Measured: normalized growth

Clc1ccc(C(c2ccccc2Cl)C(Cl)Cl)cc1 (stereo not given)
inactive: S. cerevisiae deletion strains, locus YJR066W, strain TOR1, hits give low values 0.894 | S. cerevisiae deletion strains, locus YJR075W, strain HOC1, hits give low values 1 | S. cerevisiae deletion strains, locus YKL009W, strain mrt4, hits give low values 0.98 | S. cerevisiae deletion strains, locus YKL068W, hits give low values 0.995 | S. cerevisiae deletion strains, locus YKL085W, strain MDH1 (second series), hits give low values 0.989 | S. cerevisiae deletion strains, locus YKL085W, strain MDH1, hits give low values 0.989 | S. cerevisiae deletion strains, locus YKL160W, strain elf1, hits give low values 0.923 | S. cerevisiae deletion strains, locus YKL190W, strain CNB1, hits give low values 1.03 | S. cerevisiae deletion strains, locus YKR001C, strain vps1, hits give low values 0.968 | S. cerevisiae deletion strains, locus YKR026C, strain gcn3, hits give low values 0.979 | S. cerevisiae deletion strains, locus YKR091W, strain srl3, hits give low values 0.976 | S. cerevisiae deletion strains, locus YLL001W, strain dnm1, hits give low values 0.91 | S. cerevisiae deletion strains, locus YLL026W, hits give low values 0.962 | S. cerevisiae deletion strains, locus YLL041C, strain sdh2, hits give low values 0.972 | S. cerevisiae deletion strains, locus YLR039C, strain RIC1, hits give low values 0.978 | S. cerevisiae deletion strains, locus YLR058C, strain SHM2, hits give low values 0.994 | S. cerevisiae deletion strains, locus YLR102C, strain apc9, hits give low values 0.993 | S. cerevisiae deletion strains, locus YLR113W, strain HOG1, hits give low values 0.93 | S. cerevisiae deletion strains, locus YLR221C, strain rsa3, hits give low values 0.927 | S. cerevisiae deletion strains, locus YLR258W, strain gsy2, hits give low values 0.984 | S. cerevisiae deletion strains, locus YLR262C, strain YPT6 (second series), hits give low values 0.881 | S. cerevisiae deletion strains, locus YLR262C, strain YPT6, hits give low values 0.955 | S. cerevisiae deletion strains, locus YLR268W, strain sec22, hits give low values 0.988 | S. cerevisiae deletion strains, locus YLR320W, strain mms22, hits give low values 0.929 | S. cerevisiae deletion strains, locus YLR330W, strain CHS5, hits give low values 1 | S. cerevisiae deletion strains, locus YLR342W, strain FKS1 (second series), hits give low values 1 | S. cerevisiae deletion strains, locus YLR342W, strain FKS1, hits give low values 0.999 | S. cerevisiae deletion strains, locus YLR357W, strain rsc2, hits give low values 1.04 | S. cerevisiae deletion strains, locus YLR370C, strain arc18, hits give low values 0.968 | S. cerevisiae deletion strains, locus YLR371W, strain rom2, hits give low values 0.985 | S. cerevisiae deletion strains, locus YLR384C, strain iki3, hits give low values 0.97 | S. cerevisiae deletion strains, locus YLR418C, strain cdc73, hits give low values 0.91 | S. cerevisiae deletion strains, locus YML016C, strain PPZ1, hits give low values 0.992 | S. cerevisiae deletion strains, locus YML032C, strain rad52, hits give low values 0.979 | S. cerevisiae deletion strains, locus YML120C, strain ndi1, hits give low values 0.932 | S. cerevisiae deletion strains, locus YML124C, strain tub3, hits give low values 0.988 | S. cerevisiae deletion strains, locus YMR058W, strain fet3, hits give low values 0.952 | S. cerevisiae deletion strains, locus YMR078C, strain ctf18, hits give low values 0.984 | S. cerevisiae deletion strains, locus YMR125W, strain sto1, hits give low values 0.991 | S. cerevisiae deletion strains, locus YMR129W, hits give low values 0.972 | S. cerevisiae deletion strains, locus YMR205C, strain PFK2, hits give low values 0.918 | S. cerevisiae deletion strains, locus YMR223W, strain ubp8, hits give low values 0.978 | S. cerevisiae deletion strains, locus YMR231W, strain pep5, hits give low values 0.97 | S. cerevisiae deletion strains, locus YMR263W, strain SAP30, hits give low values 0.975 | S. cerevisiae deletion strains, locus YMR307W, strain GAS1, hits give low values 0.986 | S. cerevisiae deletion strains, locus YNL067W, strain RPL9B, hits give low values 0.993 | S. cerevisiae deletion strains, locus YNL128W, strain TEP1, hits give low values 1.01 and 1.02 | S. cerevisiae deletion strains, locus YNL153C, strain GIM3, hits give low values 1.01 | S. cerevisiae deletion strains, locus YNL183C, strain NPR1, hits give low values 0.914 | S. cerevisiae deletion strains, locus YNL197C, strain WHI3, hits give low values 1.1 | S. cerevisiae deletion strains, locus YNL209W, strain ssb2, hits give low values 0.983 | S. cerevisiae deletion strains, locus YNL224C, strain SQS1, hits give low values 1 | S. cerevisiae deletion strains, locus YNL233W, strain BNI4, hits give low values 1.01 | S. cerevisiae deletion strains, locus YNL248C, strain rpa49, hits give low values 0.99 | S. cerevisiae deletion strains, locus YNL250W, strain rad50, hits give low values 0.987 | S. cerevisiae deletion strains, locus YNL271C, strain bni1, hits give low values 0.987 | S. cerevisiae deletion strains, locus YNL298W, strain CLA4, hits give low values 0.978 | S. cerevisiae deletion strains, locus YNL307C, strain MCK1, hits give low values 0.912 | S. cerevisiae deletion strains, locus YNL322C, strain KRE1 (second series), hits give low values 0.976 | S. cerevisiae deletion strains, locus YNL322C, strain KRE1, hits give low values 1 | S. cerevisiae deletion strains, locus YNR049C, strain mso1, hits give low values 0.978 | S. cerevisiae deletion strains, locus YNR052C, strain pop2, hits give low values 0.985 | S. cerevisiae deletion strains, locus YOL006C, strain TOP1, hits give low values 0.918 | S. cerevisiae deletion strains, locus YOL012C, strain htz1 0.884 | S. cerevisiae deletion strains, locus YOL147C, strain pex11, hits give low values 0.991 | S. cerevisiae deletion strains, locus YOR001W, strain rrp6, hits give low values 0.931 | S. cerevisiae deletion strains, locus YOR061W, strain CKA2, hits give low values 1 | S. cerevisiae deletion strains, locus YOR069W, strain VPS5, hits give low values 1.01 | S. cerevisiae deletion strains, locus YOR070C, strain gyp1, hits give low values 0.996 | S. cerevisiae deletion strains, locus YOR080W, strain dia2, hits give low values 0.969 | S. cerevisiae deletion strains, locus YOR083W, strain WHI5, hits give low values 0.921 | S. cerevisiae deletion strains, locus YOR106W, strain vam3, hits give low values 0.888 | S. cerevisiae deletion strains, locus YOR136W, strain idh2, hits give low values 0.976 | S. cerevisiae deletion strains, locus YOR144C, strain elg1, hits give low values 0.991 | S. cerevisiae deletion strains, locus YOR184W, strain ser1, hits give low values 0.963 | S. cerevisiae deletion strains, locus YOR231W, strain MKK1, hits give low values 0.948 | S. cerevisiae deletion strains, locus YOR265W, strain rbl2, hits give low values 0.97 | S. cerevisiae deletion strains, locus YOR270C, strain vph1, hits give low values 0.789 | S. cerevisiae deletion strains, locus YOR290C, strain snf2, hits give low values 0.983 | S. cerevisiae deletion strains, locus YOR316C, strain cot1, hits give low values 0.984 | S. cerevisiae deletion strains, locus YPL051W, strain arl3, hits give low values 0.956 | S. cerevisiae deletion strains, locus YPL055C, strain LGE1, hits give low values 1.03 | S. cerevisiae deletion strains, locus YPL106C, strain sse1, hits give low values 1 | S. cerevisiae deletion strains, locus YPL240C, strain hsp82, hits give low values 0.983 | S. cerevisiae deletion strains, locus YPL241C, strain CIN2, hits give low values 1.01 | S. cerevisiae deletion strains, locus YPL256C, strain CLN2, hits give low values 0.908 | S. cerevisiae deletion strains, locus YPR119W, strain clb2, hits give low values 0.991 | S. cerevisiae deletion strains, locus YPR141C, strain kar3, hits give low values 0.995 | S. cerevisiae deletion strains, locus YPR163C, strain tif3, hits give low values 0.992 | S. cerevisiae deletion strains, locus YPR167C, strain met16, hits give low values 0.989 | S. cerevisiae deletion strains, strain wtn01, hits give low values 0.977 | S. cerevisiae strains, strain wild type, hits give low values 1.01
active: S. cerevisiae deletion strains, locus YLR027C, strain aat2, hits give low values 0.889 | S. cerevisiae deletion strains, locus YNL071W, strain lat1, hits give low values 0.907 | S. cerevisiae deletion strains, locus YPL078C, strain atp4, hits give low values 0.889
